Bioassay records: PubChem BioAssay, National Center for Advancing Translational Sciences (NCATS)
Shown are actives, neighbours in structure and some others; about 6.5% of the full set was active somewhere.
HT1080 IDH1KD tx: toxicity to HT-1080 IDH1 knockdown cells (counter line); HT-1080 IDH1 knockdown viability, ATP luminescence, 48 h; Potency, µM (top dose mostly 46.1 µM), inactives show at the top dose activity, negative = toxicity, most hits filed as cytotoxic; actives 2% (n = 360,000); AID 686971;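 further: potency means the concentration at half of the fitted maximal effect; 0% = DMSO wells and -100% = cell-free medium wells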
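Knockdown cells (IDH1KD HT-1080) received compounds 2 h after plating at 750 cells/well and were kept 48 h at 37 °C in 5% FBS RPMI. A CellTiter-Glo luminescence read gave % activity for curve fitting.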
HT1080NT lethal: kills 2HG-producing HT-1080-NT fibrosarcoma cells. HT-1080-NT fibrosarcoma viability, CellTiter-Glo ATP luminescence, 48 h. AID 686970. Potency, µM (doses to about 46.1 µM), for the others: at the top dose activity, negative = less viability, usual class: cytotoxic. actives 1.6% (n = 360,000);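 further: NT is the 2HG producing partner of a matched IDH1 knockdown line; potency means the concentration at half of the fitted maximal effect; 0% = DMSO-treated cells and -100% = media-only wells without cells; nearly all actives have a fitted effect of over 55% in size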
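750 cells/well, RPMI + 5% FBS; 2 h settle, compound pin-transfer, 48 h at 37 degrees C. CellTiter-Glo 10 min RT, luminescence. Normalized to DMSO and media-only wells.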
IL1B secr inh: inflammasome signaling inhibition, IL-1 beta readout. THP-1 LPS/ATP IL-1B secretion, AlphaLISA, 16 h; hits give low values. activity change, % at 57.5 µM. actives 4.7% (n = 360,000); in the data active means activity change below about -50%; inconclusive means mostly about -30% to -49%; further: on the % scale 0 is the no-effect control and ±100 the full control effect
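THP-1 cells pretreated 1 hr with compounds (up to 57.5 uM final), then stimulated with LPS (250 ng/mL final) plus ATP (1.25 mM final); secreted IL-1B measured by AlphaLISA after 16 hr, decreased signal indicating inhibition.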
TGFb inhibitor: inhibitors of TGF-b signaling; HepG2 CAGA-GFP TGF-b/SMAD3 reporter, GFP fluorescence, 18 h; TGF-beta stimulated, 500 pg/mL final; Potency, µM (highest dose often 46.1 µM), for the others: at the highest dose activity, negative = inhibition, hits mostly inhibitors; actives 1.2% (n = 410,000); AID 588855; further: potency means the concentration at half of the fitted maximal effect; on the % scale 0 is the no-effect control and ±100 the full control effect; nearly all actives have a fitted effect of over 65% in size
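First, reporter cells (HEPG2 CAGA-GFP) rested 2 h at 37 degrees C. Next, compounds were pinned in and TGF-beta added to 500 pg/mL final. After 18 h, GFP was imaged per cell and summed per well.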
Giardia killer: kills Giardia lamblia. actives 0.15% (n = 340,000). Giardia lamblia trophozoite viability. activity change, % at 7.66 µM, hits read low. AID 540267; in the data active means activity change below about -80%; inconclusive means between about -30% and that limit;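 further: parasites exposed to compound for two days anaerobically before the ATP read; on the % scale 0 is the no-effect control and ±100 the full control effect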
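Media and compound were dispensed first, then trophozoites at 100 cells/well; plates sat 48 hrs at 37 deg C without oxygen before ATP luminescence reagent was added and read after 15-30 min at room temperature.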
HepG2 tox: counter-screen for TGF-b inhibitors: cytotoxicity in HepG2 cells; HepG2 CAGA-GFP viability, ATP luminescence, 18 h; Potency, µM (titrated, usually from 46.1 µM), for inactives: at the highest dose activity change, negative = cytotoxicity, hits mostly cytotoxic; actives 0.76% (n = 410,000); further: potency means the concentration at half of the fitted maximal effect
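CellTiter-Glo luminescence gave cytotoxicity after 18 hours at 37 degrees C. The cells were HepG2 CAGA-GFP in 1% FBS DMEM, stimulated with 500 pg/mL TGF-beta after compound addition. %Activity was normalised to no-cell wells (complete cell-killing) and DMSO (no toxicity), and curves were fitted and classified.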
Starred values were filed as active, the others as inactive; ? = inconclusive; . = not tested or not shown; [ ] = dose if it differs, or a comment. Unless noted, the call rests on the fitted dose curve; in most records, active means well fitted curve in the direction sought with a large enough effect; inconclusive means small, poorly fitted or top-dose-only effect, or another doubt; inactive means no such curve, though single readings can be large; an effect the other way counts as inactive or inconclusive.

SMILES | HT1080 IDH1KD tx | HT1080NT lethal | IL1B secr inh | TGFb inhibitor | Giardia killer | HepG2 tox
CCc1ccc(NC(=O)CSc2nc3ccccc3c(=O)n2CCCN2CCC(C)CC2)cc1 | 21µM* | ? | -100* | -7% | -7 | -15%
COC(=O)c1cc(NC(=O)CC(=O)c2cccc(N)c2)cc(C(=O)OC)c1 | 21µM* | ? | 5 | -11% | . | 2%
COc1ccccc1NC(=O)Nc1nc(C(N)Cc2ccccc2)cs1 (configuration not stated) | ? | 23µM* | ? | ? | . | -62%
CC(C)(C)CC(=O)Nc1ccc(Nc2ccccc2)cc1 | -15% | -6% | -62* | 1% | 3 | -7%
COc1ccc(-c2cn3nc(N4CCC(C(=O)Nc5ccc(Cl)cc5C)CC4)sc3n2)cc1 | . | . | . | -3% | . | 1%
CC(CCCN(C)C)C(Cc1ccccc1)c1ccccc1 (configuration not stated) | 16µM* | ? | -66* | -11% | 4 | -49%
COc1ccc(NCC(=O)Nc2ccc(Cl)cc2C)c(OC)c1 | 16µM* | ? | ? | ? | -3 | -64%
O=C(c1cnsn1)N1CCC(CO)(Cc2ccc(Cl)cc2)CC1 | 2% | 3% | -14 | -4% | 8 | 7%
CC(=O)Nc1ccc(NC(=O)c2cc(-c3cc(C)cc(C)c3O)n[nH]2)cc1 | -11% | -7% | -5 | -17% | 16 | -6%
C=CCc1ccccc1OCCSc1nc(-c2ccccc2F)nc2cc(=O)[nH]n12 | . | . | . | 18µM* | . | -24%
COc1ccc(Cl)cc1NC(=O)CCS(=O)(=O)c1nc(-c2cccs2)cc(C(F)(F)F)n1 | . | . | . | ? | . | -101%
O=C(Nc1nc2cc3c(cc2s1)OCO3)C1=COCCO1 | 18µM* | 13µM* | 23 | -3% | ? | 8.9µM*
CN(CC(=O)Nc1c(Cl)cccc1Cl)C(=O)CNC(=O)c1sc2ccccc2c1Cl | 0% | 0% | 59 | -2% | -7 | -8%
Cc1cnc(C(=O)Nc2ccccc2-c2ccc(C)o2)cn1 | -19% | -1% | 4 | -2% | -2 | -25%
CC[C@H](C)[C@@H](CN[C@H](C)CNC)NCCC(c1ccccc1)c1ccccc1 | ? | ? | 0 | ? | -3 | 22µM*
CN(C)CCCN(C(=O)c1ccc(S(=O)(=O)N2CCc3ccccc3C2)cc1)c1nc2ccc(F)cc2s1 | 16µM* | ? | -98* | ? | 17 | -89%
CCn1c(SCC(=O)c2[nH]c(C)c(C(C)=O)c2C)nnc1-c1ccncc1 | 3%[9.24 µM] | 1% | 20 | 3% | 5 | -2%
ON=C1CCCC2CCCCC12 (configuration not stated) | 14% | 16% | 2 | 0% | -11 | -9%
C=C1C(=O)[C@]23C[C@H]1CC[C@H]2[C@]1(C)[C@@H](OC(C)=O)CC[C@@](C)(C(=O)OC)[C@H]1C[C@@H]3OC(C)=O | 2.6µM* | 3.7µM* | -116* | ? | . | 5.6µM*
S=C(NCCc1ccccc1)Nc1ccc(Br)cc1 | -4% | 7% | -70* | ? | 19 | -37%
CC1(C)CC(=O)C2=C(C1)OC1=C(C(=O)CC(C)(C)C1)C2c1ccc(O)cc1O | 5µM* | 5.6µM* | -104* | 7.1µM* | -2 | 7.1µM*
NC(Cc1ccc(Cl)cc1)c1csc(Nc2nccc(C(F)(F)F)n2)n1 (configuration not stated) | 23µM* | 16µM* | -56* | ? | . | -105%
COCCCN1C(=O)C(CC(=O)NCC2CCCCC2)CC(C(=O)N(C)C)=C1C (configuration not stated) | 11% | 11% | 16 | 17% | . | 3%
O=C(/C=C/c1ccccc1)N(Cc1cccc(Cl)c1)C1CCS(=O)(=O)C1 (configuration not stated) | -2% | 3% | -23 | 0% | -3 | -74%
Cc1ccc2c(c1)c1c3n2CCCNC3CCC1 (configuration not stated) | ? | ? | -55* | -13% | 10 | -11%
SMILES | HT1080 IDH1KD tx | HT1080NT lethal | IL1B secr inh | TGFb inhibitor | Giardia killer | HepG2 tox
COc1ccc(S(=O)(=O)N2CC(C(=O)O)Oc3ccc(Cl)cc32)cc1 (configuration not stated) | 2% | 12% | 34 | 0% | -2 | 1%
O=S(=O)(c1cccc2cnccc12)N1CCNCC1 | -19% | ? | -51* | 17% | -7 | -23%
Cc1ccc(-c2cnc(NC(=O)c3cccc(Br)c3)s2)c(C)c1 | -4% | -8% | -58* | ? | -4 | -14%
COc1cc(Cl)cc(/C=C/c2ccc3ccccc3n2)c1OC(C)=O | 15µM* | 15µM* | -102* | -6% | 0 | -67%
CS(=O)(=O)c1ncc(Cl)c(C(=O)Nc2ccc(OC(F)F)cc2)n1 | 13µM* | ? | -99* | ? | -14 | -96%
COc1ccc(-n2nnc3c(=O)n(CC(=O)Nc4cc(C)on4)cnc32)cc1OC | -24% | ? | 12 | 1% | 13 | -13%
CCC(=O)OCCNc1cc(Sc2nc3ccccc3s2)c2nonc2c1[N+](=O)[O-] | 2.8µM* | -58% | -14 | 7.9µM* | 4 | 13µM*
CCN1CCN(Cc2ccc(C(=O)Nc3ccc(C)c(NCc4cnc(NC(=O)OC)cn4)c3)cc2C(F)(F)F)CC1 | 0% | -6% | -16 | -5% | -12 | -11%
O=C(CO)c1c[nH]c2ccccc12 | . | . | . | -16% | . | -4%
CCNc1nc(N)nc(-c2cc(Cl)ccc2O)n1 | 23µM* | 16µM* | -85* | ? | -9 | 6%
Cc1nn2c3ccccc3nc2c2ccccc12 | ? | ? | -17 | ? | -8 | 16µM*
N/C(=N\N=C/c1ccc(Br)cc1)N/N=C\c1ccc(Br)cc1 | ? | ? | -64* | ? | -3 | 11µM*
Cc1cccc(Cc2c(C)nc3nc(SCC(=O)NCc4ccco4)nn3c2C)c1 | -21% | -3% | 7 | -8% | 32 | -1%
